Molecules are shown by their SMILES. About 83,000 compounds went through this panel and 20% of them were active in at least one assay; those are over-represented in the sample as a whole.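 Percent growth is the endpoint: 0 to 100 indicates growth inhibition (40 means 60% inhibition), 0 means no net growth, and negative values indicate cell death.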 Unmarked numbers belong to inactive results. Active and inactive are the calls of the source. How the source made its calls: active means growth percent below 10; inactive means the rest.

What all share (experiment): NCI-60 one-dose screen, 48 h (100 = growth as untreated, 0 = no growth, -100 = all killed)
Assay [1] concerns NCI-H23 lung. Conditions: 10 µM unless noted.
Assay [2] deals with NCI-H226 lung. Conditions: 10 µM unless noted.
Assay [3] has as its system NCI-H322M lung. Conditions: 10 µM unless noted.
Assay [4] has as its system HOP-62 NSCLC. Particulars: 10 µM unless noted.
In assay [5] the test system is NCI-H460 lung. Conditions: 10 µM unless noted.
For assay [6], the system named is HOP-92 NSCLC. Particulars: 10 µM.
For assay [7], the system named is NCI-H522 lung. Conditions: 10 µM unless noted.
Assay [8] relates to A549/ATCC NSCLC. Particulars: 10 µM unless noted.
The test system of assay [9] is 786-0 renal. Conditions: 10 µM unless noted.
Assay [10] has as its system COLO 205 colon. Conditions: 10 µM unless noted.
The test system of assay [11] is DU-145 prostate. Particulars: 10 µM unless noted.
For assay [12], the system named is K-562 leukemia. Particulars: 10 µM unless noted.
Assay [13] relates to MALME-3M melanoma. Particulars: 10 µM unless noted.
In assay [14] the test system is MDA-MB-231 breast. Particulars: 10 µM unless noted.
Assay [15] has as its system RXF 393 renal. Particulars: 10 µM unless noted.
The subject of assay [16] is SF-268 CNS. Particulars: 10 µM unless noted.
Assay [17] relates to SF-295 CNS. Particulars: 10 µM unless noted.
The test system of assay [18] is SF-539 CNS. Conditions: 10 µM unless noted.
In assay [19] the test system is UACC-257 melanoma. Conditions: 10 µM unless noted.

Regarding `Cn1ccnc1C(=O)/C=C/C=C/c1ccc(C(=O)Nc2ccc(F)cc2)cc1`, the growth in assay [1] was 18.2%; in [2], 54.7%; in assay [3] it was 61.1%; in assay [4], 44.7%; in assay [5], 34.2%; in [6], 82.9%. The growth was 4.66% (active) in assay [7]; 56.7% in assay [8]; 22.8% in assay [9]; 32.8% in assay [10]; 18.8% in [11]; 12.6% in [12]. Moreover, the growth in assay [13] was 19.9%; in assay [14], 12.3%; in assay [15] it was -25.1% (active); in [16], 22%; in [17], 59%; in assay [18], -25.4% (active). Besides, in [19], the growth is 46.8%.
Turning to `O=S(=O)(NCCNc1nccc(-n2cnc3ccccc32)n1)c1ccc(Br)cc1`, the growth was 97.3% in assay [1]; 76.5% in [2]; 107% in assay [3]; 87.2% in [4]; 101% in assay [5]; 74.2% in assay [6]. For the same compound, the growth in assay [7] was 87.2%; in assay [8] it was 100%; in assay [9], 103%; in assay [10], 107%; in assay [11], 99.9%; in [12], 88.4%. Besides, the growth was 103% in assay [13]; 88.2% in assay [14]; 101% in assay [15]; 91.2% in assay [16]; 96.5% in assay [17]; 96.2% in assay [18]. In assay [19], the growth is 109%.
On to `O=C(NCCn1ccnc1)c1ccc(-c2nc3ccc4[nH]ncc4c3c3c2CCCC3)cc1`, for which the growth in [1] was 71%; in [2], 69.7%; in assay [3], 83.8%; in assay [4] it was 55.4%; in assay [5] it was 59.9%; in [6] it was 46.9%. Moreover, the growth was 3.21% (active) in [7]; 97.3% in [8]; 75.6% in [9]; 56.1% in [10]; 62.7% in assay [11]; 24.1% in [12]. Besides, the growth in [13] is 41.9%; in assay [14], 66.1%; in assay [16], 48%; in assay [17], 77.1%; in assay [18] it was 50.9%; in assay [19] it was 92.9%.
With `CCCCNNC(=O)c1ccc(-c2cccc(F)c2F)cc1`, the growth was 38.1% in [1]; 39.5% in assay [2]; 42.4% in assay [3]; 28.5% in assay [4]; 30% in [5]; -3.72% (active) in assay [6]. Further, the growth in assay [7] is 4.69% (active); in assay [8] it was 34.2%; in [9] it was 50.8%; in assay [10], 4.96% (active); in assay [11] it was 28.9%; in assay [12] it was 21.8%. For the same compound, the growth in assay [13] is 9.92% (active); in [14], 51.3%; in assay [15] it was -34% (active); in assay [16] it was 55.6%; in assay [17], 28.2%; in [18] it was 40.8%. Further, in assay [19], the growth is 23.5%.
As to `CS(=O)(=O)Nc1cc(-c2ccc3ncc(C#N)c(NCc4ccccc4O)c3c2)cnc1Cl`, the growth in assay [1] was -7.77% (active); in assay [2], 16.9%; in assay [3], 16.1%; in assay [4] it was 3.57% (active); in [5] it was 7.88% (active); in assay [6], -10.8% (active). For the same compound, the growth in assay [7] is 12.8%; in assay [8], 15.8%; in [9] it was 8.24% (active); in [10], 8.91% (active); in assay [11] it was 19.2%; in assay [12] it was 22.3%. The growth is -37.2% (active) in assay [13]; 6.73% (active) in [14]; 6.44% (active) in assay [16]; -14.4% (active) in assay [17]; -14.5% (active) in [18]; 6.3% (active) in assay [19].
`COc1ccc2c(c1)c(CC(=O)[Se]CCC#N)c(C)n2C(=O)c1ccc(Cl)cc1`: the growth is 3.36% (active) in [1]; -53.6% (active) in assay [2]; -3.57% (active) in assay [3]; -48.1% (active) in [4]; 1.16% (active) in [5]; -67.8% (active) in assay [6]. The growth was -8.61% (active) in assay [7]; 2.64% (active) in [8]; -45.3% (active) in assay [9]; 88.4% in assay [10]; 6.8% (active) in [11]; 21.2% in [12]. Also, the growth is -68.3% (active) in [13]; -13.8% (active) in [14]; -30.7% (active) in assay [16]; -82.9% (active) in assay [17]; -63.9% (active) in assay [18]; 6.66% (active) in assay [19].
`CCOc1ccccc1NC1=C(Cl)C(=O)c2nc(C)ccc2C1=O`: the growth in assay [1] was -67.8% (active); in [2], 17.6%; in assay [3], 28.8%; in assay [4] it was 84.3%; in [5], 12.1%; in assay [6], -89.2% (active). Besides, the growth in [7] was -43.5% (active); in assay [8], 59.1%; in assay [9] it was -88.2% (active); in [10] it was 99.2%; in assay [11], -85% (active); in assay [12], 1.26% (active). For the same compound, the growth in [13] is -71.4% (active); in assay [14], -63.6% (active); in [16] it was 32.8%; in [17], 90.7%; in assay [18] it was -37.3% (active); in [19], -88.3% (active).
Turning to `O=C1Nc2ccccc2/C1=C/c1ccc(COCC2CO2)n1-c1ccc(O)cc1` (configuration not stated), the growth was 100% in [1]; 109% in assay [2]; 107% in [3]; 105% in assay [4]; 113% in assay [5]; 124% in assay [6]. Moreover, the growth in [7] was 93.5%; in assay [8], 104%; in assay [9] it was 103%; in [10], 116%; in assay [11] it was 111%; in [12], 107%. Moreover, the growth was 62.9% in [13]; 94.9% in [14]; 98.7% in [16]; 109% in assay [17]; 96.8% in assay [18]; 102% in assay [19].

These data come from PubChem BioAssay (NCI).
